{
  "source": "the supplement of paper PMC3334620",
  "note": "In all, about 33,000 sequences were measured (“E-score (-0.5 to 0.5)”: median about -0.012, highest 2% from about 0.27 on). This is one part of a sample in which the highest values are shown more often than they occur.",
  "data": [
    {"target": "T1, Vhr1 (UniProt P40522)", "T1 sequence": "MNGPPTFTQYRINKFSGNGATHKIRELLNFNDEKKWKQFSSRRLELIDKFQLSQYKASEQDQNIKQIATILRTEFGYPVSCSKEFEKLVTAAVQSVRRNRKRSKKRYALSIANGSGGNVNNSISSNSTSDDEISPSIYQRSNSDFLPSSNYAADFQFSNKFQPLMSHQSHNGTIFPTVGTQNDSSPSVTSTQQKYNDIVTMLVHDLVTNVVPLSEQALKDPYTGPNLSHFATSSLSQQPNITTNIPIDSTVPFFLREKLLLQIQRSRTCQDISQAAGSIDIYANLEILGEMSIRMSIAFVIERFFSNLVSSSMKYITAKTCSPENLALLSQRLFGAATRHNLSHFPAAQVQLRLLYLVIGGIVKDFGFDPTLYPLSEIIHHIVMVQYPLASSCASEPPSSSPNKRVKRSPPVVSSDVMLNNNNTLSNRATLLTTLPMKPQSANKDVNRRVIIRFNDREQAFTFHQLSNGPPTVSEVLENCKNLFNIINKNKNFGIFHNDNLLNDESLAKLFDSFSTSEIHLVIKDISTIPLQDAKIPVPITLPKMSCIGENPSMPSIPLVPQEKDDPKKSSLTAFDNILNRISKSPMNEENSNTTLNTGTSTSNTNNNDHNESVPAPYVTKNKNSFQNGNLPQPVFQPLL", "assay": "PBM E-score (8-mer binding enrichment) (E-score (-0.5 to 0.5)); higher = stronger / more preferred TF binding", "conditions": "protein concentration: 200 nM; construct: GST-full length", "summary_of_the_method": "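E-scores (a modified Wilcoxon-Mann-Whitney statistic) were assigned by the Universal PBM Analysis Suite to every ungapped eight-base word pooled with its reverse complement. The input came from universal all-10-mer Agilent arrays made double-stranded by primer extension and probed with GST-tagged yeast transcription factors at about 100-200 nM. Fluorescent anti-GST detected bound protein, and masliner normalised the scans.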", "values": [
      {"sequence": "CCTGACTC", "PBM E-score": 0.479},
      {"sequence": "GAAGAATC", "PBM E-score": -0.1},
      {"sequence": "GCATGCGA", "PBM E-score": 0.159},
      {"sequence": "ATAGTGTC", "PBM E-score": 0.13},
      {"sequence": "CGTACCCA", "PBM E-score": 0.16},
      {"sequence": "ACTCAGTG", "PBM E-score": 0.245},
      {"sequence": "AGGAGTGG", "PBM E-score": 0.0494},
      {"sequence": "GCAATCGA", "PBM E-score": -0.0515},
      {"sequence": "TAGTAATA", "PBM E-score": 0.191},
      {"sequence": "AACCAACT", "PBM E-score": 0.0869},
      {"sequence": "CCTTCTGA", "PBM E-score": -0.149},
      {"sequence": "CGAGTCTC", "PBM E-score": 0.0296},
      {"sequence": "GACTCCTA", "PBM E-score": 0.384},
      {"sequence": "CCACACTC", "PBM E-score": -0.0226},
      {"sequence": "GGAGTGCA", "PBM E-score": 0.14},
      {"sequence": "TGGTCACA", "PBM E-score": 0.035},
      {"sequence": "GCTCATCA", "PBM E-score": 0.109},
      {"sequence": "ACCTGACC", "PBM E-score": 0.11},
      {"sequence": "TATACTGA", "PBM E-score": 0.309},
      {"sequence": "CATAGAAA", "PBM E-score": 0.102},
      {"sequence": "ATGATTCA", "PBM E-score": 0.443},
      {"sequence": "CAGGACAC", "PBM E-score": 0.135},
      {"sequence": "ACACATGG", "PBM E-score": 0.215},
      {"sequence": "GAGACTCA", "PBM E-score": 0.36},
      {"sequence": "ATGTCTCC", "PBM E-score": 0.175},
      {"sequence": "GACAGACC", "PBM E-score": -0.067},
      {"sequence": "CGACCCAA", "PBM E-score": 0.14},
      {"sequence": "AATCACGG", "PBM E-score": 0.259},
      {"sequence": "CCGTTCAG", "PBM E-score": -0.184},
      {"sequence": "ATCTGATA", "PBM E-score": 0.0202},
      {"sequence": "AGTGATAC", "PBM E-score": 0.237},
      {"sequence": "ATGGTCGA", "PBM E-score": -0.0168},
      {"sequence": "CCGCCCCC", "PBM E-score": -0.17},
      {"sequence": "ACGTTCGC", "PBM E-score": -0.141},
      {"sequence": "CATATCGG", "PBM E-score": 0.0424},
      {"sequence": "GCGCCCCA", "PBM E-score": -0.131},
      {"sequence": "GTCATGAA", "PBM E-score": 0.257},
      {"sequence": "GAATTTGC", "PBM E-score": -0.0954},
      {"sequence": "ACACCTGC", "PBM E-score": 0.0726},
      {"sequence": "CTAGAGGC", "PBM E-score": -0.341},
      {"sequence": "CGAATCTC", "PBM E-score": -0.0376},
      {"sequence": "AATCAAGG", "PBM E-score": 0.0679},
      {"sequence": "CCTCATCC", "PBM E-score": -0.182},
      {"sequence": "ATGCATGG", "PBM E-score": 0.28},
      {"sequence": "ATTACTCA", "PBM E-score": 0.29},
      {"sequence": "ATTCTTAC", "PBM E-score": -0.00122},
      {"sequence": "AGGGCTCA", "PBM E-score": 0.0814},
      {"sequence": "GAGCGAAA", "PBM E-score": 0.0518},
      {"sequence": "GGAAGTCC", "PBM E-score": -0.212},
      {"sequence": "CACTTGAA", "PBM E-score": -0.042},
      {"sequence": "CCACTCGA", "PBM E-score": 0.0905},
      {"sequence": "CATAATCG", "PBM E-score": 0.0927},
      {"sequence": "ATAGCGCC", "PBM E-score": 0.0931},
      {"sequence": "CCATTGGG", "PBM E-score": -0.18},
      {"sequence": "GACTCATA", "PBM E-score": 0.388},
      {"sequence": "CGCGAGTC", "PBM E-score": 0.355},
      {"sequence": "CCCATTCG", "PBM E-score": 0.00579},
      {"sequence": "AAACCCGC", "PBM E-score": 0.0774},
      {"sequence": "AGAACTTC", "PBM E-score": -0.182},
      {"sequence": "TAGTCAGA", "PBM E-score": 0.258},
      {"sequence": "GCACTGCC", "PBM E-score": -0.039},
      {"sequence": "CACCCGCA", "PBM E-score": -0.0465},
      {"sequence": "ATACTGTG", "PBM E-score": 0.0981},
      {"sequence": "TGACTCAA", "PBM E-score": 0.468},
      {"sequence": "CGGACTCC", "PBM E-score": 0.2},
      {"sequence": "AATGGGTA", "PBM E-score": 0.0928},
      {"sequence": "CCGCAGTA", "PBM E-score": 0.0424},
      {"sequence": "ATGCTTGA", "PBM E-score": 0.0306},
      {"sequence": "ACCGCGCG", "PBM E-score": 0.336},
      {"sequence": "CATCCGAG", "PBM E-score": 0.15},
      {"sequence": "AACGCTAC", "PBM E-score": -0.205},
      {"sequence": "ATCTTGGA", "PBM E-score": 0.0371},
      {"sequence": "GGCGTTAC", "PBM E-score": -0.119},
      {"sequence": "ATGGAGTC", "PBM E-score": 0.433},
      {"sequence": "ACTCATCC", "PBM E-score": 0.412},
      {"sequence": "GTCAATCA", "PBM E-score": 0.221},
      {"sequence": "AATCACCC", "PBM E-score": 0.38},
      {"sequence": "AGGGAGTC", "PBM E-score": 0.343},
      {"sequence": "GCCTTGAC", "PBM E-score": -0.167},
      {"sequence": "ACAGTTAA", "PBM E-score": 0.0518},
      {"sequence": "ACCACCCC", "PBM E-score": 0.112},
      {"sequence": "GCCCGCCA", "PBM E-score": 0.13},
      {"sequence": "GGCGCGAC", "PBM E-score": 0.275},
      {"sequence": "ACCAGTCA", "PBM E-score": 0.298},
      {"sequence": "ATTATACG", "PBM E-score": 0.303},
      {"sequence": "ATACTGTC", "PBM E-score": 0.137},
      {"sequence": "GATATACA", "PBM E-score": 0.113},
      {"sequence": "CGTGTCTA", "PBM E-score": 0.124},
      {"sequence": "AACGACTT", "PBM E-score": -0.216},
      {"sequence": "ATGACCCA", "PBM E-score": 0.362},
      {"sequence": "GTCGCGAA", "PBM E-score": 0.0553},
      {"sequence": "CACGAGTG", "PBM E-score": -0.0364},
      {"sequence": "CCTTTGCC", "PBM E-score": -0.17},
      {"sequence": "ACACTTCG", "PBM E-score": 0.0579},
      {"sequence": "CCATTCAA", "PBM E-score": 0.0103},
      {"sequence": "ATGCTGGA", "PBM E-score": -0.001},
      {"sequence": "CTTAGTAA", "PBM E-score": -0.0159},
      {"sequence": "ATAACTCG", "PBM E-score": 0.0214},
      {"sequence": "CGTTTCGC", "PBM E-score": -0.0307},
      {"sequence": "GACTCCAC", "PBM E-score": 0.346},
      {"sequence": "ACACACAT", "PBM E-score": 0.275},
      {"sequence": "CATGTCTA", "PBM E-score": 0.0965},
      {"sequence": "AATGACTG", "PBM E-score": 0.271},
      {"sequence": "GAACAATC", "PBM E-score": -0.0437},
      {"sequence": "CTCGACTC", "PBM E-score": 0.19},
      {"sequence": "CTAATCAC", "PBM E-score": 0.27},
      {"sequence": "AGTGTGAG", "PBM E-score": 0.147},
      {"sequence": "ATCAGGTA", "PBM E-score": 0.193},
      {"sequence": "AGACACCG", "PBM E-score": 0.21},
      {"sequence": "CGGCTACA", "PBM E-score": 0.153}
    ]}
  ]
}
